Screening data: PubChem BioAssay, National Center for Advancing Translational Sciences (NCATS)
Mm-Cpn inhibitor: Inhibitors of TCP-1 ring complex (TRiC) of Methanococcus maripaludis (MmCpn): qHTS; Chaperonin Mm-Cpn (Methanococcus maripaludis); purified Mm-Cpn ATPase, ADP Transcreener TR-FRET; Potency, µM (doses to about 76.9 µM), inactives show at the highest dose activity, negative = inhibition, hits mostly inhibitors; 330,000 tested, 0.031% active; AID 504842, 2011; further: on the % scale 0 is the no-effect control and ±100 the full control effect; nearly all actives have a fitted effect of over 80% in size
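Measured: ADP formation by purified Mm-CPN. Conditions: 25 nM protein, 10 uM ATP, Tris pH 7.4 with Mg2+, K+ and DTT, 37°C for 30 min. Detection: Transcreener HTRF after 30 min at room temperature.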
FUS suppressor: qHTS for Suppressors of FUS Proteinopathy: Primary screen using FUS-linked yeast assay; 390,000 tested, 0.24% active; AID 1347120, 2019; Potency, µM (highest dose often 76.6 µM), actives largely listed as activators; S. cerevisiae FUS-expressing, growth rescue, OD600, 24 h;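 further: plate controls were DMSO vehicle for no effect and reference control for full effect; nearly all actives have a fitted effect of over 55% in size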
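Compound concentration series was pinned onto galactose-induced FUS-expressing yeast seeded at OD 0.005. Plates sat 24hr at 30C; absorbance at 600 nm gave growth. DMSO served as background control.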
aSyn rescue: qHTS of alpha-syn Inhibitors | Yeast expressing alpha-synuclein, growth rescue, BacTiter-Glo, 24 h | 370,000 tested, 0.14% active | Potency, µM (titrated, usually from 46.1 µM), without a hit: at the highest dose growth rescue (activation), usual class: activators | AID 652106, 2013; further: % of control where 0% means no effect; nearly all actives have a fitted effect of over 65% in size
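Rescue of yeast growth: cells expressing toxic alpha-synuclein, induced in galactose at OD600 0.02, incubated with compound 24 h at 30 C. ATP luminescence quantified growth; inhibitors of toxicity appear as activators.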
TDP-43 yeast inh: qHTS of TDP-43 Inhibitors | AID 652104, 2013 | TDP-43 expressing yeast growth rescue, BacTiter-Glo, 24 h | 410,000 tested, 1.8% active | Potency, µM (highest dose often 46.1 µM), inactives show top-dose growth rescue (activation), most hits filed as activators; further: % of control where 0% means no effect; nearly all actives have a fitted effect of over 50% in size
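Galactose-induced TDP-43 yeast, OD600=0.02, compound pinned; 24 hr, 30 deg C; BacTiter-Glo luminescence for growth. Inhibitors of TDP-43 toxicity read as activators.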
Abeta rescue: qHTS for compounds that reverse cellular toxicity of Amyloid beta (A-beta) peptide in yeast: Primary Screen; AID 1347071, 2019; yeast expressing A-beta42, growth rescue, OD600, 48 h; response scale: 0% DMSO, 100% iron-clioquinol control; 410,000 tested, 0.063% active; Potency, µM (top dose mostly 46.1 µM), most hits filed as activators; further: nearly all actives have a fitted effect of over 55% in size
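Growth rescue measured by 600 nm absorbance after 48 h yeast culture at 30 C with compound. Values normalized between DMSO and an equimolar ferric chloride plus clioquinol control.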
ClpP mod: qHTS Assay for Activators of ClpP; 340,000 tested, 1.9% active; ATP-dependent Clp protease proteolytic subunit (Bacillus subtilis (strain 168)), P80244; purified B. subtilis ClpP, FRET peptide cleavage, 20 min; Potency, µM (series often up to 57.5 µM), without a hit: at the highest dose activity change, negative = active; active means well fitted falling curve with a large enough effect; inconclusive means small, poorly fitted or top-dose-only effect; inactive means no such curve, though single readings can be large or run the other way; further: the source files actives as falling curves though it sought activators and does not explain the sign; nearly all actives have a fitted effect of over 65% in size
Target sequence (P80244 whole entry, looked up): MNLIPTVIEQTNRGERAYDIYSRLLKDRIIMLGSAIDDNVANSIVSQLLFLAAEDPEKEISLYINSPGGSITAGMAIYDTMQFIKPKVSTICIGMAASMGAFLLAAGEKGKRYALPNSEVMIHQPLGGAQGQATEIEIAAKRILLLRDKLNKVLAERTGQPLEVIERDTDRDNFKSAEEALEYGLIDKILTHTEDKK
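Purified B. subtilis ClpP, 10 microg/mL final in Tris/HCl pH8 with KCl, BSA, glycerol and Tween-20, cleaved an Abz/nitrotyrosine-quenched decapeptide. Fluorescence (ex 320, em 430) was read at 0 and 20 min at room temperature. Delta was normalized to 5.8 microM ADEP and DMSO/no-enzyme controls.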
An asterisk follows results filed as active; i = inactive; ? = inconclusive; · = not tested or not shown; ! = not confirmed by another sample; [ ] = remark or other dose. This is a sample that favours compounds with a hit; in the whole collection about 3.6% have one here. Unless noted, the call rests on the fitted dose curve; in most records, active means well fitted curve in the direction sought with a large enough effect; inconclusive means small, poorly fitted or top-dose-only effect, or another doubt; inactive means no such curve, though single readings can be large; an effect the other way counts as inactive or inconclusive. Potency means the concentration at half of the fitted maximal effect.

SMILES	Mm-Cpn inhibitor	FUS suppressor	aSyn rescue	TDP-43 yeast inh	Abeta rescue	ClpP mod
C=CCOC(=O)COc1cc(C)cc2oc(=O)c3c(c12)CCC3	-0.6%	?	-0.3%	14.1µM*	i	?
O=P(Nc1cccc(Cl)c1)(Oc1ccccc1)Oc1ccccc1	-0.7%	i	22.4µM*	-16.1%[1.82 µM]	?	·
O=c1[nH]c2ccccc2n1C1CCN(C(c2cccc3ccccc23)c2nnnn2Cc2ccccc2)CC1 (stereo not given)	·	?	0.7%	13.3%	i	-2.2%
Cc1c(Cl)ccc2sc(N3CCN(C(=O)CCS(=O)(=O)c4ccc(F)cc4)CC3)nc12	·	?	·	17.8µM*	i	-5.3%
COc1ccccc1-n1c(CNCC2CCCO2)nc2ccccc2c1=O (stereo not given)	0.4%	i	-0.1%	3.9%	i	-0.9%
O=c1[nH]c2ccccc2n1C1CCN(C(c2cc3ccccc3o2)c2nnnn2Cc2ccccc2)CC1 (stereo not given)	·	8.91µM*	3.1%	18.9%	i	-6.2%
Cc1[nH]c(=O)[nH]c(=O)c1/C=C/C(=O)OCC(C)C	0.6%	i	5.6%	-2.7%	i	?
CSCCC(c1nnnn1-c1ccc2c(c1)OCCO2)N1CCC(n2c(=O)[nH]c3ccccc32)CC1 (stereo not given)	·	25.1µM*	0.8%	12.3%	i	-0.4%
Cn1ccc2c(-c3ccc(F)nc3)cc3c(c21)C1CCC3C1 (stereo not given)	·	i	-22.0%	?	i	5.2%
COCCCn1c(N)c(C(=O)Nc2ccccc2)c2nc3ccccc3nc21	0.7%	i	14.9%	8.2%	i	·
COC(=O)C1=C(c2ccc(-c3ccccc3)c(F)c2)C[C@@H]2CC[C@H]1N2C(=O)NC1CC1	0.3%	i	-9.1%	20µM*	i	-0.4%
C/C(=N\NC(N)=S)C12CC3CC(CC(C3)C1)C2	-1.8%	i	5.7%	14.1µM*	?	0.6%
COC(=O)c1ccc(COC(=O)c2nn(C)c(=O)c3ccccc23)cc1	1.7%	i	?	0.1%	i	-2.1%
CCCNC(=O)NC(=O)COc1ccc(-c2ccc(C#N)cc2)cc1	-9.0%	i	-6.4%	-17.3%	i	?
Nc1c(C(=O)OCc2ccccc2)c2nc3ccccc3nc2n1Cc1cccs1	-13.0%	i	0.3%	24.2%	i	28.2µM*
CC12CCC(=O)C=C1CCC1C2CCC2(C)C(O)CCC12 (stereo not given)	0.5%	i	-0.7%	26.7%	i	-1.5%
Cc1ccccc1NC(=O)Oc1cccc(OC(=O)c2ccccc2)c1	-1.5%	i	9.5%	?	i	1.2%
CC(=O)C1C(N2CC2)CC2C3CCC4=CC(=O)CCC4(C)C3CCC21C (stereo not given)	·	·	-2.3%	17.4%	i	14.1µM*
O=C1c2ccccc2S(=O)(=O)c2cc(C(=O)N3CCN(c4c(Cl)cncc4Cl)CC3)ccc21	·	20µM*	-0.3%	12.6µM*	i	0.6%
Nc1c(C(=O)NCCN2CCOCC2)c2nc3ccccc3nc2n1Cc1ccccc1	-1.5%	i	-0.9%	-0.2%	i	·
N#Cc1ccccc1NC(=O)c1cccn(Cc2ccccc2)c1=O	·	i	·	22.4µM*	i	-2.9%
CCN(C[C@H]1N[C@@](C)(C(=O)OC)[C@H]2C(=O)N(Cc3ccccc3)C(=O)[C@@H]12)C(=O)Nc1ccccc1	-0.5%	i	?	-11.2%	i	0.3%
Cc1cccn2c(NCC3CCCO3)c(C(C)C)nc12 (stereo not given)	-15.0%	i	4.7%	8.7%	i	22.4µM*
C[C@H]1CCCC=CC2C[C@H](O)C[C@@H]2[C@H](O)C=CC(=O)O1 (stereo not given in full)	·	·	-0.3%	·	·	0.1%
NC(=O)c1ccc(NC(=O)c2cccn(Cc3ccccc3)c2=O)cc1	·	i	·	7.0%	i	-25.8%
SMILES	Mm-Cpn inhibitor	FUS suppressor	aSyn rescue	TDP-43 yeast inh	Abeta rescue	ClpP mod
O=C1/C(=C/c2ccc([N+](=O)[O-])cc2)N2CCC1CC2	1.0%	·	3.1%	0.0%	i	1.0%
CN(CC(=O)NC1CCCC1)S(=O)(=O)c1cccc(Cl)c1	-0.4%	i	6.1%	?	i	-2.4%
COc1ccc(S(=O)(=O)N(C)C[C@H]2OCCCC[C@H](C)Oc3ccc(N(C)C)cc3C(=O)N([C@H](C)CO)C[C@@H]2C)cc1	·	i	?	8.9%	i	-2.6%
C#CCOc1ccc2c(c1)c(C(C)=O)c(C)n2Cc1ccccc1	1.4%	i	-9.1%	20µM*	i	-1.8%
COc1ccc(S(=O)(=O)NCC2CCC(C(=O)N3CCC4(CC3)OCCO4)CC2)cc1 (stereo not given)	-0.5%	i	4.0%	23.0%	i	10µM*
CN1CCc2cc(O)cc3c2[C@H]1Cc1ccc(O)c(O)c1-3	·	i	-7.1%	1.2%	i	28.2µM*!
COC(=O)C1=C(c2ccc(Cl)c(C(F)(F)F)c2)C[C@@H]2CC[C@H]1N2C(=O)NCCOc1ccc(OC)cc1	-1.2%	?	?	11.2µM*	i	-2.7%
COc1ccc(N2C(=O)C3[C@@H](C2=O)C2(Cl)C(Cl)=C(Cl)C3(Cl)C2(OC)OC)cc1 (stereo not given in full)	-1.4%	·	-1.3%	-7.5%	i	3.55µM*
CC1CCC(C(C)C)C(OC(=O)COC(=O)c2ccccc2N)C1 (stereo not given)	3.7%	·	-2.3%	10.9%	i	28.2µM*
Nc1c(C(=O)NCCN2CCOCC2)c2nc3ccccc3nc2n1Cc1ccco1	-1.8%	i	-8.6%	15.7%	i	15.8µM*
Cn1cccc1C(=O)OCC(=O)NCCc1ccc(S(N)(=O)=O)cc1	-0.2%	·	-2.9%	-31.4%	i	-7.2%
CCCCn1c(NS(=O)(=O)c2ccccc2)c(C(=O)OCC)c2nc3ccccc3nc21	44.7µM*	?	-7.3%	4.7%	i	28.2µM*
